# Results filed as inconclusive are left out. Activity calls are given as the source filed them. Calls follow the shape of the dose curve; as a rule, active = well fitted cell-killing curve with a large enough effect in the repeat runs; inconclusive = weak or mixed curves, or effect the other way; inactive = no such curve, though single readings can be large or run the other way.
# Experiment: qHTS assay to identify small molecule agonists of the RXR signaling pathway - cell viability counter screen (AID 1159529); also: nearly all actives have a fitted effect of over 50% in size
# Details: RXR-alpha-bla HEK293T viability, CellTiter-Glo, 16 h; series mostly up to 76.8 µM; activity change, negative = cytotoxicity: at the top concentration
# Description: National Center for Advancing Translational Sciences [NCATS]
# NIH Chemical Genomics Center [NCGC]
# U.S. Environmental Protection Agency [EPA]
# National Institutes of Environmental Health Sciences [NIEHS]
# National Toxicology Program [NTP]
# U.S. Food and Drug Administration [FDA]
# The Retinoid X receptor (RXR), a nuclear hormone receptor expressed in liver, spleen, placenta, epidermis, central nervous system. These receptors are able to form homo and heterodimers with other nuclear receptors and due to this heterodimerizing ability, RXR functions as master regulators producing diverse physiological effects. Three subtypes of RXR exist; alpha, beta and gamma. Retinoid X receptor alpha (RXR-alpha) has potential roles in metabolic signaling pathways, skin alopecia, dermal cysts, cardiac development, insulin sensitization etc. Therefore screening environmental chemicals on RXR-alpha signaling can be used for the studies focused on such therapeutic applications. For quantification of RXR-alpha ligands signaling, GeneBLAzer RXR alpha-UAS-bla HEK 293T (Life Technologies, Carlsbad, CA) cells containing a beta-lactamase reporter-gene under control of Retinoid X receptor-alpha response element were used to screen Tox21 10K library. The cytotoxicity of the Tox21 compound library against the RXR-alpha HEK 293T cell line was tested in parallel by measuring cell viability using CellTiter-Glo assay (Promega Corporation, Madison, WI) in the same wells.
# Tox21 Assay Protocol Summary:
# RXR-alpha HEK 293T cells were dispensed at 2,000 cells/6 uL of assay medium containing 2% charcoal-stripped FBS using a Multidrop Combi (ThermoFisher Scientific, Waltham, MA) dispenser. The assay was performed in black wall/clear-bottom 1536-well plates (Greiner Bio-One North America Inc. Monroe, NC). Tetraoctyl ammonium bromide was used as a positive control in the cytotoxicity screen. After the assay plates were incubated at 37 C and 5% CO2 for 5 hr, 23 nL of compounds dissolved in DMSO, positive control or DMSO only were transferred to the assay plate by a Pintool station (Kalypsys, San Diego, CA). The assay plates were incubated at 37 C and 5% CO2 for 16 hr. One uL of LiveBLAzer B/G FRET substrate (Life Technologies) was added using a Flying Reagent Dispenser (FRD) (Aurora Discovery, San Diego, CA) and the plates were incubated at room temperature for 2 hr. Fluorescence intensity (405 nm excitation, 460/530 nm emission) was measured using an Envision plate reader (PerkinElmer, Shelton, CT). For cytotoxicity, 4 uL/well of CellTiter-Glo reagent was added into the assay plates using an FRD. After 30 min incubation at room temperature, the luminescence intensity was measured using a ViewLux plate reader (PerkinElmer).
# % is scaled to controls: 0 for no effect and ±100 for the full control effect; potency is read from the fitted curve at half-maximal effect.
SMILES,"activity change, negative = cytotoxicity",Potency
CCN(C(=O)c1cc(C)cc(OC[C@H](C)Nc2ccncc2)c1)C(C)C,-19% [at 35.3 µM] (inactive),–
Nc1cc(C(F)(F)F)ccc1S,–,8.49 µM (active)
Oc1cccc2cc3cccc(O)c3c(O)c12,14.7% (inactive),–
CCCCc1oc2ccc(NS(C)(=O)=O)cc2c1C(=O)c1ccc(OCCCN(CCCC)CCCC)cc1,–,9.52 µM (active)
Cc1cc(C2CCCCC2)n(O)c(=O)c1,-15.2% [at 35.3 µM] (inactive),–
Cc1cc(N)c(S(=O)(=O)O)cc1Cl,-1.63% (inactive),–
CCCCCOC(=O)CCCC,1.25% (inactive),–
Cc1[nH]cnc1C[C@H]1CCc2c(C)c3ccccc3n2C1=O,–,19 µM (active)
Cc1cc(O)c(C(C)(C)C)cc1Sc1cc(C(C)(C)C)c(O)cc1C,–,12.3 µM (active)
COc1ccc(CN2CCN(C(c3ccc(F)cc3)c3ccc(F)cc3)CC2)c(OC)c1OC,–,13.4 µM (active)
Cc1ccc2oc(CN(Cc3ccccc3)C(=O)Nc3c(F)cc(F)cc3F)c(-c3ccc(Cl)cc3)c2c1,-1.01% (inactive),–
CSc1cnc(C)cn1,12.1% [at 200 µM] (inactive),–
Oc1ccc(N=Nc2ccccc2)cc1,6.4% (inactive),–
CC(=O)OCC(C)OC(C)=O (stereo not given),3.29% (inactive),–
Cc1oc(-c2ccccc2)nc1CCC(=O)c1ccc(CC2SC(=O)NC2=O)cc1 (stereo not given),-14.7% [at 35.3 µM] (inactive),–
CC[C@H](c1ccc(O)cc1)[C@@H](CC)c1ccc(O)cc1,–,49 µM (active)
O=C1c2c(O)ccc(Nc3ccc(CCO)cc3)c2C(=O)c2c([N+](=O)[O-])ccc(O)c21,-6.41% (inactive),–
CSc1ccc2c(c1)C(N1CCN(C)CC1)Cc1ccccc1S2 (stereo not given),–,23.9 µM (active)
NC(=O)CC[C@@H]1NC(=O)[C@H](Cc2ccccc2)NC(=O)[C@H](Cc2ccc(O)cc2)NC(=O)CCSSC[C@@H](C(=O)N2CCC[C@H]2C(=O)N[C@@H](CCCN=C(N)N)C(=O)NCC(N)=O)NC(=O)[C@H](CC(N)=O)NC1=O,1.22% [at 35.3 µM] (inactive),–
Nc1ccccc1O,-7.9% (inactive),–

SMILES,"activity change, negative = cytotoxicity",Potency
O=CC=C(c1ccccc1)c1ccccc1,-12.7% (inactive),–
CC(C)(C)NC(=O)[C@@H]1C[C@@H]2CCCC[C@@H]2CN1C[C@@H](O)[C@H](Cc1ccccc1)NC(=O)[C@H](CC(N)=O)NC(=O)c1ccc2ccccc2n1,–,24.9 µM (active)
CC(C)(C)C(=O)OCOC(=O)[C@@H]1N2C(=O)[C@@H](NC(=O)[C@H](N)c3ccccc3)[C@H]2SC1(C)C,-2.04% [at 35.3 µM] (inactive),–
Cc1cc(CCN2CCN(c3nsc4ccccc34)CC2)cc2c1NC(=O)CC2(C)C,–,11 µM (active)
CCCCCCCCCCCCCCCC(=O)OC[C@H](O)[C@H]1OC(=O)C(O)=C1O,–,38.9 µM (active)
CN1CCN(CCC(=O)N2c3ccccc3Sc3ccc(C(F)(F)F)cc32)CC1,–,23.9 µM (active)
Oc1cc2ccccc2c2ccccc12,–,4.9 µM (active)
O=C(OCC(COC(=O)c1ccccc1)(COC(=O)c1ccccc1)COC(=O)c1ccccc1)c1ccccc1,-0.272% (inactive),–
CC(C)(C)CC(C)(C)c1ccc(O)c(Cc2ccc(Cl)cc2Cl)c1,–,7.56 µM (active)
Clc1ccc(C(Cn2ccnc2)OCc2ccc(Sc3ccccc3)cc2)c(Cl)c1 (stereo not given),-8.8% [at 35.3 µM] (inactive),–
CCCCCCCCCCCCCCCC[N+](C)(C)CCN(Cc1ccc(OC)cc1)c1ncccn1,–,5.35 µM (active)
C[C@]12CCC(=O)C=C1CC[C@@H]1[C@@H]2[C@@H](O)C[C@@]2(C)[C@H]1CC[C@]2(O)C(=O)COC(=O)CCC(=O)O,10.5% [at 35.3 µM] (inactive),–
COc1cc(-c2nc(NC(=O)c3cc4cc(C)cc(C)c4n3CC(=O)O)sc2CCC2CCCCC2)c(OC)cc1Cl,–,20.1 µM (active)
OC1(c2ccc(Cl)c(C(F)(F)F)c2)CCN(CCCC(c2ccc(F)cc2)c2ccc(F)cc2)CC1,–,6.74 µM (active)
C/C=C1/C(=O)C[C@H]2[C@@H]3CCC4=CC(=O)CC[C@]4(C)[C@H]3CC[C@]12C,-12.7% (inactive),–
CCC(N)(CO)CO,8.13% (inactive),–
C/C(=C(/OCCOc1ccc(Cl)cc1)c1ccc(Cl)cc1Cl)n1ccnc1,-15.3% [at 35.3 µM] (inactive),–
O=C1c2ccccc2Cc2ccccc21,3.4% (inactive),–
O=C(c1ccc(O)cc1O)c1ccc(O)cc1O,24.2% (inactive),–
CCOC(=O)O[C@]1(C(=O)OCCl)CC[C@H]2[C@@H]3CCC4=CC(=O)C=C[C@]4(C)[C@H]3[C@@H](O)C[C@@]21C,4.61% [at 35.3 µM] (inactive),–
